Reference: PubChem BioAssay AID2417 (National Center for Advancing Translational Sciences (NCATS), 2010)
About 4,300 (3.1%) of roughly 140,000 compounds were called active. Another 21% or so got no clear call; they are omitted.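 Rule for the calls: active = readout at or below -70, meaning at least 70% loss of cells showing the perinucleolar compartment, a nuclear body marking cancer cells; inconclusive = readout between -30 and a set limit; inactive = the rest.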 Shown is part of a subset that was picked to be rich in actives.

Assay: High Content Assay for Compounds that inhibit the Assembly of the Perinucleolar Compartment;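 note: plate controls were DMSO wells for no effect and camptothecin positive control wells for full effect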
Details: PC3M PTB-GFP, PNC prevalence imaging, 16 h; at 10 µM; stronger effect = lower value
Outline: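 Compounds are pinned in duplicate onto adhered PC3M cells stably expressing GFP-tagged PTB and incubated 16 h at 37 C. Cells are then fixed, nuclei stained with Hoechst, and PNC-positive cells counted.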

Row | Compound | activity change (PNC), negative = inhibition
1 | COc1ccc(-c2csc(NC(=O)COC(=O)c3ccc(Br)o3)n2)cc1 | -8.03% (inactive)
2 | Cc1occc1C(=O)NNC(=S)NCC(C)C | -25.7% (inactive)
3 | C/C(CC(=O)Nc1ccc(Cl)cc1)=N\NC(=O)C(=O)NCCO | -81.9% (active)
4 | COc1ccc(CCNC(=O)CCCCn2c(=O)[nH]c3ccccc3c2=O)cc1OC | -14.6% (inactive)
5 | COc1ccc(N2C(=O)C(CC(=O)Nc3ccc(F)cc3)N(CCc3cccs3)C2=O)cc1 (stereo unspecified) | 20.2% (inactive)
6 | CCc1ccc(N2CC(C(=O)NC3=NCCS3)CC2=O)cc1 (stereo unspecified) | 10.4% (inactive)
7 | S=C(NCc1ccc(Cl)cc1)NC1CCCCC1 | 32.1% (inactive)
8 | COc1cccc(NC(=O)Cn2cnc3sc(C)c(S(=O)(=O)N4CCN(C)CC4)c3c2=O)c1 | -100% (active)
9 | O=S(=O)(NCC1CCCO1)c1cnc(Cl)c(Cl)c1 (stereo unspecified) | -19.6% (inactive)
10 | CCOC(=O)C1CCN(Cc2coc3ccc(Cl)cc3c2=O)CC1 | -80.9% (active)
11 | Cc1cccc(C(=O)NC(=S)N2CCN(c3ccc([N+](=O)[O-])cc3)CC2)c1 | 8.71% (inactive)
12 | Nc1nc(NCCCN2CCOCC2)nc(Nc2ccccc2)c1[N+](=O)[O-] | -16.9% (inactive)
13 | Cc1cc(Cl)c(S(=O)(=O)Nc2ccc3c(c2)OCCO3)cc1OCC(N)=O | -121% (active)
14 | COc1ccc2c(-c3ccccc3)cc(SCC(=O)N(C)C3CCS(=O)(=O)C3)nc2c1 (stereo unspecified) | 46.3% (inactive)
15 | Cc1nn(Cc2ccccc2Cl)c(C)c1NC(=O)Cn1nc([N+](=O)[O-])c(Cl)c1C | 29.3% (inactive)
16 | CCCOc1ccc(NC(=O)CC2C(=O)N(C)C(=S)N2Cc2ccc3c(c2)OCO3)cc1 (stereo unspecified) | -134% (active)
17 | COc1ccccc1NC(=O)C1=C(C)Nc2nc3ccccc3n2C1c1cccs1 (stereo unspecified) | -82.7% (active)
18 | Cc1ccc(N(C(=O)C(F)(F)F)C(C(=O)NC2CCCCC2)c2ccncc2)cc1C (stereo unspecified) | 0.653% (inactive)
19 | CCCOC(=O)c1ccc(N2C(=O)c3ccccc3C2=O)cc1 | -21.8% (inactive)
20 | COc1ccc(N2C(=O)C(O)C2c2ccc(C)cc2)cc1 (stereo unspecified) | -29.1% (inactive)
21 | Cc1ccc(C(C)NC(=O)Cn2nc(C)c([N+](=O)[O-])c2C)cc1 (stereo unspecified) | 1.18% (inactive)
22 | CC(NC(=O)CCC(=O)N1CCN(S(=O)(=O)c2ccc(Cl)cc2)CC1)c1ccccc1 (stereo unspecified) | -12.6% (inactive)
23 | CC1=C(C(=O)Nc2ccccc2)C(c2cccs2)C(C#N)=C(SCC#N)N1 (stereo unspecified) | -107% (active)
24 | COc1cc(C(=O)Nc2oc(-c3ccccc3)c(-c3ccccc3)c2C#N)cc(OC)c1OC | -87.4% (active)

Row | Compound | activity change (PNC), negative = inhibition
25 | Cc1cc(Nc2ccccc2)n(CCC#N)n1 | -16.1% (inactive)
26 | Cc1cc(NC(=O)Nc2ccccc2)n(-c2ccccc2)n1 | 15.1% (inactive)
27 | COc1cc(/C=N/O)ccc1OCc1ccc([N+](=O)[O-])cc1 | 15.8% (inactive)
28 | Cc1cc(=O)n2nc(N3CCCC(C(=O)NCCC4=CCCCC4)C3)sc2n1 (stereo unspecified) | 6.76% (inactive)
29 | Cc1cc2c(c(=O)n1Cc1ccco1)C(c1ccccc1)C(C#N)=C(N)O2 (stereo unspecified) | -6.34% (inactive)
30 | COc1ccc(-n2nnnc2-c2nc3ccccc3s2)cc1 | -8.45% (inactive)
31 | CN1/C(=C\C(=O)c2cccnc2Cl)C(C)(C)c2ccccc21 | 78% (inactive)
32 | COc1ccc(CNC(=O)CCCn2nc(C)c([N+](=O)[O-])c2C)cc1 | 1.72% (inactive)
33 | O=C(CSCc1ccc(Cl)cc1)N1CCCCC1 | 0.451% (inactive)
34 | CCCCC(=O)Nc1ccc(C(=O)NCCCn2ccnc2)cc1 | 40.1% (inactive)
35 | CCOC(=O)C1=C(CSc2nnnn2C)N(C)C(=O)NC1c1ccccc1 (stereo unspecified) | 19.9% (inactive)
36 | COc1ccc(C(=O)NNS(=O)(=O)c2ccc(C)cc2)cc1 | -23.7% (inactive)
37 | COc1ccc(COC(=O)N/N=C(\C)CC(=O)Nc2ccc(Cl)cc2)cc1 | 20.7% (inactive)
38 | COc1ccc(CCNC(=O)COC(=O)C2CCCCC2)cc1 | 43.3% (inactive)
39 | CC1Cc2ccccc2N1C(=O)Cn1cnc2ccccc2c1=O (stereo unspecified) | -80.4% (active)
40 | O=[N+]([O-])c1ccc(N2CCNCC2)cc1NCc1cccnc1 | 59.2% (inactive)
41 | Cc1cccc(N2CCN(C(=O)c3ccccc3NC(=O)C3CCCCC3C(=O)O)CC2)c1 (stereo unspecified) | 0.826% (inactive)
42 | Cc1cc(NC(=O)c2cccc(N3C(=O)CCC3=O)c2)no1 | -7.91% (inactive)
43 | COc1ccc(NC(=O)CN(Cc2ccccc2)S(C)(=O)=O)cc1OC | -0.222% (inactive)
44 | Cc1ccc(NC(=O)NC(=O)N(C2CCCCC2)S(=O)(=O)c2ccccc2)cc1 | 8.69% (inactive)
45 | Cc1cc(C)c2c(c1)cc(C)c1nnc(SCC(=O)Nc3cc(C)on3)n12 | -88.4% (active)
46 | COCCOC(=O)C1=C(C)N=c2s/c(=C\c3cccs3)c(=O)n2C1c1cccs1 (stereo unspecified) | -82.9% (active)
47 | CC1=C(C(=O)Nc2ccccc2)C(c2ccco2)C(C#N)=C(SCC(N)=O)N1 (stereo unspecified) | -15.2% (inactive)
48 | Cc1cc(C(F)(F)F)nn1-c1nc(-c2ccco2)cc(C(F)(F)F)n1 | -13% (inactive)

Row | Compound | activity change (PNC), negative = inhibition
49 | CCCOC(=O)c1[nH]c2c(c1C)C(=O)CC(c1cc(OC)c(OC)c(OC)c1)C2 (stereo unspecified) | 10.3% (inactive)
50 | CCc1ccc(NC(=O)C(C)OC(=O)/C=C/c2cccc([N+](=O)[O-])c2)cc1 (stereo unspecified) | 10.2% (inactive)
51 | Cc1ccc(NC(=O)CC2C(=O)N(Cc3ccccc3)C(=S)N2NC(=O)c2cccc(F)c2)c(C)c1 (stereo unspecified) | -107% (active)
52 | O=C(c1ccc2c(c1)OCO2)N1CCNc2ccccc2C1 | -29.9% (inactive)
53 | CCOc1ccccc1NC(=O)Nc1cc(OC)ccc1OC | 48.5% (inactive)
54 | CN1CCN(C(=O)/C(=C\c2cccs2)NC(=O)c2cccs2)CC1 | 0.966% (inactive)
55 | CCOC(=O)c1c(-c2cccc(C)c2)csc1NC(=O)c1c(-c2ccccc2)noc1C | -101% (active)
56 | CC(C)(C)c1cc(CN2CCN(CCC#N)CC2)cc(C(C)(C)C)c1O | -122% (active)
57 | COc1ccccc1Nc1nc(N)nc(CN(C)C2CCCCC2)n1 | -29.7% (inactive)
58 | COc1cc(OC)cc(C(=O)Nc2ccc(S(=O)(=O)Nc3cc(C)on3)cc2)c1 | -25.6% (inactive)
59 | COc1ccc(C2CC(c3cccs3)=NN2C(=O)COC(=O)c2cc3ccccc3cc2O)cc1OC (stereo unspecified) | -16.9% (inactive)
60 | CCc1nnc(NC(=O)/C=C/c2ccc(C)o2)s1 | 43.5% (inactive)
61 | CCS(=O)(=O)Nc1cccc(-c2cc(-c3ccccc3)c3cc(C)ccc3n2)c1 | 81.5% (inactive)
62 | Cc1cc(C)cc(NC(=O)N2CCC(NC(=O)c3ccc(F)cc3)CC2)c1 | -20.1% (inactive)
63 | CCOC(=O)C1=C(CC)Nc2ccccc2N=C1NC(=O)c1cccc(S(=O)(=O)N2CCCC2)c1 | -114% (active)
64 | Cc1ccccc1C1=NC(C(F)(F)F)(C(F)(F)F)c2c(n(-c3ccc(F)cc3)c(=O)[nH]c2=O)N1 | -9.65% (inactive)
65 | O=C(COc1ccccc1)NCc1ccc2c(c1)OCO2 | 24% (inactive)
66 | Cc1ccc(Cn2c(NC(=O)c3ccco3)nc3ccccc32)cc1 | 2.65% (inactive)
67 | Cc1ccc(SCCC(=O)OCC(=O)Nc2ncc(Cl)cc2Cl)cc1 | -2.97% (inactive)
68 | O=C(Cn1c(-c2ccccn2)nc2ccccc21)NCCN1CCOCC1 | 42.9% (inactive)
69 | CN1CCCC(OC(=O)COc2ccc(Br)cc2)C1 (stereo unspecified) | -86.4% (active)
70 | COc1ccc(/C=C/C(=O)NC(=S)NN2CCCCC2c2cccnc2)cc1 (stereo unspecified) | -29.3% (inactive)
71 | Cc1cc(Nc2ccccc2)nc(N)n1 | -28.7% (inactive)
72 | CCCCCC(=O)Nc1ccc(S(=O)(=O)Nc2ccc(Cl)nn2)cc1 | 31.2% (inactive)

Row | Compound | activity change (PNC), negative = inhibition
73 | CN(c1ccccc1)c1nc(N)c([N+](=O)[O-])c(NCc2ccco2)n1 | 22% (inactive)
74 | Cc1ccnc(NS(=O)(=O)c2ccc(NC(=O)c3ccc(S(=O)(=O)N4CCOCC4)cc3)cc2)n1 | -19.3% (inactive)
75 | CCCc1[nH]nc2c1C(C1CC=CCC1)C(C#N)=C(N)O2 (stereo unspecified) | 26.7% (inactive)
76 | COc1ccc(C(CC(=O)c2ccccc2)S(=O)(=O)c2ccccc2)cc1 (stereo unspecified) | 10.3% (inactive)
77 | Cc1cccc(NC(=O)C2CCN(S(=O)(=O)c3cccc4cccnc34)CC2)c1 | 20.6% (inactive)
78 | O=C(O)CSCC(=O)Nc1cccc(C(F)(F)F)c1 | -17.2% (inactive)
79 | COCCn1c(=S)[nH]c2cc(C(=O)NCCc3ccc(OC)c(OC)c3)ccc2c1=O | 26.1% (inactive)
80 | CCCCOc1ccc(Cl)cc1CSc1nncn1N | -89.7% (active)
81 | OC(COCc1ccco1)CN1CCN(c2ccccc2)CC1 (stereo unspecified) | -85.3% (active)
82 | Cc1cc(C)c(C2C3=C(Nc4c2c(C)nn4-c2ccccn2)c2ccccc2C3=O)c(C)c1 (stereo unspecified) | -28.9% (inactive)
83 | CCOC1CCCCC1NS(=O)(=O)c1ccc(Cl)cc1 (stereo unspecified) | 21.4% (inactive)
84 | CCOc1ccc(N2C(=O)/C(=C/c3ccc(C)o3)N(C)C2=S)cc1 | 15.7% (inactive)
85 | C=CCn1c(SCC(=O)c2ccc(Br)cc2)nnc1C(C)NC(=O)Cc1ccc(OC)cc1 (stereo unspecified) | 11.4% (inactive)
86 | O=C(NC1CC1)c1ccc2c(c1)NC(=O)c1ccccc1S2 | 14.7% (inactive)
87 | COc1ccc(NC(=O)Cn2c(=O)n(Cc3ccco3)c(=O)c3ccccc32)cc1 | -2.68% (inactive)
88 | S=C(NCCc1ccccc1)NCc1ccccc1Cl | 29.5% (inactive)
89 | Cc1ccc(CNC(=O)COc2ccc3c(c2)CCC3)cc1 | -5.6% (inactive)
90 | Cc1cc(C)cc(OCC(=O)Nc2nc3ccc([N+](=O)[O-])cc3s2)c1 | 84.2% (inactive)
91 | O=C(Cn1cc(C(F)(F)F)ccc1=O)N/N=C/c1ccc(Cl)cc1Cl | 32% (inactive)
92 | CCOC(=O)c1ccc(NC(=O)CSc2nnc(COc3ccccc3OC)n2C)cc1 | -83.9% (active)
93 | Cc1nn(Cc2ccccc2)c(C)c1C(=O)NCCN1C(=O)S/C(=C\c2ccc(F)cc2)C1=O | 37% (inactive)
94 | COc1ccccc1Nc1ncnc2c1oc1ccccc12 | 52.9% (inactive)
95 | Cc1cc(C(=O)NNC(=S)NC(C)c2ccccc2)cs1 (stereo unspecified) | 1.77% (inactive)
96 | Cc1cc(C(=O)N/N=C/c2cc([N+](=O)[O-])cc(C)c2O)n[nH]1 | -128% (active)
